PubChem BioAssay (NCI)
The panel holds about 83,000 compounds, 20% with a hit somewhere; the sample as a whole holds those more often.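 The test compound was applied at a single concentration to cells in 96-well plates for 48 hours, and percent growth was recorded.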 A number with no mark means an inactive call. Activity calls are given as the source filed them. How the source made its calls: active means growth percent below 10; inactive means the rest.

Key:
Assay in all cases: NCI-60 one-dose screen, 48 h (100 = growth as untreated, 0 = no growth, -100 = all killed)
Conditions in all cases: 10 µM
NCI-H23 lung = system: NCI-H23 lung
NCI-H226 lung = system: NCI-H226 lung
NCI-H322M lung = system: NCI-H322M lung
HOP-62 NSCLC = system: HOP-62 NSCLC
NCI-H460 lung = system: NCI-H460 lung
HOP-92 NSCLC = system: HOP-92 NSCLC
NCI-H522 lung = system: NCI-H522 lung
A549/ATCC NSCLC = system: A549/ATCC NSCLC
786-0 renal = system: 786-0 renal
COLO 205 colon = system: COLO 205 colon

SMILES | growth (NCI-H23 lung) | growth (NCI-H226 lung) | growth (NCI-H322M lung) | growth (HOP-62 NSCLC) | growth (NCI-H460 lung) | growth (HOP-92 NSCLC) | growth (NCI-H522 lung) | growth (A549/ATCC NSCLC) | growth (786-0 renal) | growth (COLO 205 colon)
O=C(Nc1ccncc1)c1ccc(-n2c(=O)[nH]c3ccccc3c2=O)cc1 | 80.1% | 87.4% | 97.6% | 99% | 110% | 77.1% | 84.9% | 106% | 94.2% | 102%
Cc1cccc2cc(-c3cc(-c4ccccc4)nc(=S)[nH]3)c(Cl)nc12 | 82.2% | 90.5% | 90.2% | 97.4% | 101% | 73.2% | 64.2% | 95.9% | 97.7% | 123%
Cc1ccc(NC(=O)NCn2c(=O)[nH]c3ccccc3c2=O)cc1 | 53.2% | 22.5% | 89.1% | 44.8% | 64.7% | 30.7% | 73.7% | 81.1% | 50.7% | 115%
Cn1cc(-c2cc(N)n3nc(-c4c[nH]c5ccc(Br)cc45)cc3n2)c2cccnc21 | -84% (active) | -71.2% (active) | -42% (active) | -89.6% (active) | -35.7% (active) | -67.7% (active) | -82.8% (active) | -80% (active) | -80.2% (active) | -85.8% (active)
N#Cc1ccc(-c2nn(-c3ccc(C(=O)O)cc3)cc2CNc2cc(Cl)cc(Cl)c2)cc1 | 18.7% | 47.2% | 58% | 41.8% | 32.3% | 46.8% | 73.1% | 53.7% | 36% | 109%
CCCS(=O)(=O)c1oc(-c2ccc(F)cc2)nc1S(=O)(=O)c1ccc(F)cc1 | -42.1% (active) | 64.7% | 89.8% | 84% | 61.7% | -80.6% (active) | -92.9% (active) | 82.5% | -52.2% (active) | -92.1% (active)
CC1(c2ccccc2)NC(=O)N(CC(=O)Nc2ccc(C(=O)/C=C/c3ccccc3)cc2)C1=O (stereo not given) | 65.5% | 45.7% | 90.2% | 85.9% | 69.4% | 50.7% | 71.4% | 44.3% | 42.6% | 76.4%
COC1CC(Cn2cc(COc3ccc4ccc(=O)oc4c3)nn2)C(OCc2ccccc2)C(OCc2ccccc2)C1OCc1ccccc1 (stereo not given) | 95.1% | 92.8% | 106% | 98.9% | 113% | 80.3% | 92.4% | 92.3% | 102% | 121%
O=C(CNc1nc(-c2ccccc2)cs1)Nc1ccc(Br)cc1 | -90.8% (active) | -58.6% (active) | -99.5% (active) | -78.8% (active) | -61.5% (active) | -71.5% (active) | -77.8% (active) | -82.3% (active) | -73.2% (active) | -77.4% (active)
COc1cc(/C=C/C(=O)c2ccc(C(F)(F)F)cc2)ccc1Oc1nc(Nc2ccc(F)cc2)nc(N(C)C)n1 | 64.6% | 71.7% | 82.8% | 102% | 82.7% | 81.5% | 76.7% | 78.7% | 71.8% | 134%
CCCCSc1nc(Nc2ccc(/C(C)=N/NC(N)=S)cc2)c(C#N)c(-c2ccc(OC)cc2)n1 | 31.4% | -6.28% (active) | 74.8% | 54.4% | 46.5% | -4.59% (active) | 85.7% | 47.4% | -71.5% (active) | 125%
CCCCCCCCCCCCCCCCCCCC(=O)NCCc1c[nH]c2ccc(O)cc12 | 103% | 87.6% | 114% | 144% | 101% | 148% | -13.2% (active) | 90.8% | 100% | 147%
O=C1NC(=NC23CC4CC(CC(C4)C2)C3)N/C1=C\c1ccc2ncoc2c1 | -49.7% (active) | 21.4% | 3.73% (active) | 13.2% | 13.7% | 15.3% | -17.3% (active) | 10% | 14.4% | -34.4% (active)
O=c1[nH]c2ccccc2cc1CSc1ccc(Nc2nccc(-c3ccc4ccccc4c3)n2)cc1 | 18.1% | 19% | 70.1% | 74.7% | 24.3% | -3.82% (active) | 71.5% | 22.4% | 51.7% | 25.3%
Cn1cc(/C=N/Nc2cccc(Cl)n2)c2ccccc21 | 69.2% | 68.9% | 89.9% | 75.8% | 63.8% | 42.8% | 74.3% | 76% | 63.7% | 67.7%
Cc1ccc([N+](=O)[O-])c(C(=O)Nc2ccc(-c3ccc4c(c3)NC(=O)/C4=C\c3ccc[nH]3)cc2)c1 | 21% | 52% | 48.9% | 86% | 0.658% (active) | 109% | 39.5% | 47% | 61.6% | 8.99% (active)
Cc1ccc(F)cc1N/C=c1\s/c(=C(\C#N)C(=O)Nc2ccccc2)n(-c2ccccc2)c1=O | 58% | 20.3% | 81.8% | 51.8% | 71.7% | 27.6% | 74.7% | 37.7% | 34.6% | 99%
[2H]C([2H])([2H])Oc1ccc2ncc(C#Cc3cncc(C(=O)Nc4ccc(CN5CCN(C)CC5)c(C(F)(F)F)c4)c3)n2n1 | -80.5% (active) | -65.8% (active) | -98.9% (active) | -41% (active) | 2.44% (active) | -66.6% (active) | -40.4% (active) | -33% (active) | -28.6% (active) | -62.2% (active)
Cc1ccc(/C=C/C(=O)c2ccc(NC(=O)CSc3nnc(-c4c[nH]c5ccccc45)n3-c3ccccc3)cc2)c(C)c1 | -1.3% (active) | 33.1% | 75.8% | 99.4% | -35.8% (active) | 76.8% | 25% | 54.3% | 65.8% | 70.5%
CN(C(=O)c1ccc(C(F)(F)F)cc1C(F)(F)F)c1sc2c(c1C#N)CCC(=O)C2 | 50% | 102% | 93.6% | 92% | 113% | 80.6% | -59.7% (active) | 94.4% | 85.2% | 112%
Cc1ccc2nc(-c3ccc(-c4nnc(SCC(=O)Nc5ccc(Br)cc5)o4)cc3)[nH]c2c1 | 50.3% | 62.1% | 80.7% | 72.9% | 14.4% | 91.9% | 62.6% | 89.5% | 84.6% | 87.3%
COc1ccc(-c2cc(C(=O)N=Nc3c(O)[nH]c4ccc(Br)cc34)c3ccccc3n2)cc1 | 5.57% (active) | 50.6% | 70% | 91.6% | 5.22% (active) | 71.4% | 57.7% | 61.1% | 80.1% | 53.2%
CN1C(=O)N(C)C2SC(N/N=C/c3ccc(F)cc3)=NC21 (stereo not given) | 63.5% | 75.6% | 97.4% | 53.5% | 32.6% | 71.1% | 14.7% | 49.6% | 50.2% | 46.5%
O=C(c1ccc(O)cc1)C1[C@H](c2ccccc2Br)[C@@H](c2ccccc2)NC12C(=O)Nc1ccc(Cl)cc12 (stereo not given in full) | -34.8% (active) | -7.3% (active) | 27% | 6.01% (active) | 9.99% (active) | -1.49% (active) | -47.1% (active) | -4.7% (active) | 2.9% (active) | -76.9% (active)
